Records with an inconclusive call do not appear. Active and inactive are the calls of the source. Unless noted, how the calls were made is not given here.
molecular target: ATP-dependent translocase ABCB1 (Homo sapiens) (UniProt P08183); assay: P-glycoprotein substrate transport blockade – cell-based (AID 377; in the data active means fluorescence slope change above about 50%); settings: MDR1-expressing cells, fluorescent substrate accumulation slope; active compounds read high; concentration not given here
Sequence (P08183 whole entry, looked up): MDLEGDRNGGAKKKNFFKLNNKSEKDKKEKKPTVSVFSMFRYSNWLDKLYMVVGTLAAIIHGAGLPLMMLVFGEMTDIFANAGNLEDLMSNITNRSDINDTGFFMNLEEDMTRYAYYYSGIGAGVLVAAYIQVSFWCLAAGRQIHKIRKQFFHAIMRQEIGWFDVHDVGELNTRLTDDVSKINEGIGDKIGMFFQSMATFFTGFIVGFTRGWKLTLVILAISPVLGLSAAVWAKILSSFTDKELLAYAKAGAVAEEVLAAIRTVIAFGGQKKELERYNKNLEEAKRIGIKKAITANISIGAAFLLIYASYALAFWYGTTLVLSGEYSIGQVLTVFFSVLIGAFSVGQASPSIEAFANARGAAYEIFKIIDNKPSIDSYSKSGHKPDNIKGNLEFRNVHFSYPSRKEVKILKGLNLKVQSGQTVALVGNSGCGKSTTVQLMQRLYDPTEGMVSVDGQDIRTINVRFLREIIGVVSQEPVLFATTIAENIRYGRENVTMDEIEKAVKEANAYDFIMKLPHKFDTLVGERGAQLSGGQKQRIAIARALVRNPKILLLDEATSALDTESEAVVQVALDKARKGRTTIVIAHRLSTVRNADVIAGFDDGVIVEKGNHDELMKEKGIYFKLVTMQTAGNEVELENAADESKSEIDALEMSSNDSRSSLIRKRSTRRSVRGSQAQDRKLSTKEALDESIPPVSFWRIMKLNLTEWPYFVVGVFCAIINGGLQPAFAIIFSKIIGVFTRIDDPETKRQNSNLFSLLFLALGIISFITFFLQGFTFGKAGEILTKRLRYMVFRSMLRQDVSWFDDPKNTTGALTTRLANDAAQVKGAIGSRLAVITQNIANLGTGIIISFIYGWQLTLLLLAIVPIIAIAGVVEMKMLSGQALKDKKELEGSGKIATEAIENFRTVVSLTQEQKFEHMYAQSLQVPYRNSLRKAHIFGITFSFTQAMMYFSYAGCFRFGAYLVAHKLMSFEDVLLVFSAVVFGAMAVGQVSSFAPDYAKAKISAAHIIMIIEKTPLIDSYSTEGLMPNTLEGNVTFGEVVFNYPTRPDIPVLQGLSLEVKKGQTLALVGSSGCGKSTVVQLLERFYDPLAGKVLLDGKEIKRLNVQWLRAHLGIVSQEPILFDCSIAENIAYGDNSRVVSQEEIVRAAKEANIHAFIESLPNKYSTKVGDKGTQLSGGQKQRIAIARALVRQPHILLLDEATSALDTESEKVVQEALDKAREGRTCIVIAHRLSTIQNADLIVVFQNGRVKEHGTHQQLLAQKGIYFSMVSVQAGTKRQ

Row | SMILES | fluorescence slope change
1 | NCC1OC(OC2C(N)CC(N)C(O)C2O[C@@H]2O[C@H](CO)[C@H](OC3OC(CN)C(O)C(O)C3N)C2O)C(N)C(O)C1O (stereo not given in full) | 78.1% (active)
2 | CC[C@H]1OC(=O)[C@H](C)[C@@H](OC2CC(C)(OC)C(O)C(C)O2)[C@H](C)[C@@H](OC2OC(C)CC(N(C)C)C2O)[C@@H](C)C[C@](C)(O)[C@@H]2N[C@H](COCCOC)O[C@H]([C@H]2C)[C@]1(C)O (stereo not given in full) | 59.6% (active)
3 | COc1cc2cc(N(C)CCCNC(=O)C3CCCO3)cc(N)c2cc1OC (stereo not given) | 52.5% (active)
4 | CCOc1ccc2ccccc2c1C(=O)NC1C(=O)N2C1SC(C)(C)C2C(=O)O (stereo not given) | 71.1% (active)
5 | CC(=O)S[C@@H]1CC2=CC(=O)CC[C@]2(C)[C@H]2CC[C@@]3(C)[C@@H](CC[C@]34CCC(=O)O4)[C@H]12 | 162% (active)
6 | COc1ccc2cc3n(c(=O)c2c1OC)CCc1cc2c(cc1-3)OCO2 | 57.9% (active)
7 | COC(=O)C1[C@H]2C[C@H]3c4[nH]c5ccccc5c4CCN3C[C@H]2CC[C@@H]1O (stereo not given in full) | 78.8% (active)

tested on: not listed separately; assay: compounds altering circadian rhythm period length – cell-based, LOPAC library, luminescence reporter (AID 2774); settings: circadian reporter cells, at 7 µM, actives lie on both sides;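 further: values are relative to mean of DMSO wells on each plate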

Row | SMILES | period change
8 | Cn1cnc2c(NC3CCCC3)ncnc21 | 0.425 h (inactive)
9 | COc1ccc(CCNC[C@@H](O)c2ccc(O)cc2)cc1OC | 0.05 h (inactive)
10 | O=C(Cc1ccc(Cl)c(Cl)c1)OCCN1CCCC1 | -0.095 h (inactive)
11 | NC(=NCc1ccc(Cl)c(Cl)c1)NC(=O)c1nc(Cl)c(N)nc1N | 0.175 h (inactive)
12 | COc1ccc2c(c1)c(CC(=O)O)c(C)n2Cc1ccc(F)cc1 | -0.005 h (inactive)
13 | COc1cc(OC)cc(C(CNc2ncnc3c2ncn3[C@@H]2O[C@H](CO)[C@H](O)C2O)c2ccccc2C)c1 (stereo not given in full) | -0.11 h (inactive)
14 | CC(=O)NCCc1ccc(O)c(O)c1 | -0.045 h (inactive)
15 | Nc1ncnc2c1ncn2[C@@H]1O[C@H](C(=O)NC2CC2)[C@H](O)C1O (stereo not given in full) | -0.165 h (inactive)
16 | O=C(O)[C@@H]1C[C@H](C(=O)O)N1 | -0.02 h (inactive)
17 | C/C=C1\C(=O)CC2C3CCC4=CC(=O)CC[C@]4(C)C3CC[C@]12C (stereo not given in full) | 0.03 h (inactive)
18 | NCCNC(=O)c1ncsc1-c1cccc(F)c1 | 0.08 h (inactive)
19 | CC(COc1ccc(/C=C/c2ccccc2)cc1)[N+](C)(C)C (stereo not given) | -0.13 h (inactive)
20 | OC[C@H]1O[C@@H](n2cnc3c(N[C@H]4CC5CCC4C5)ncnc32)[C@H](O)[C@@H]1O (stereo not given in full) | -0.33 h (inactive)
21 | COc1ccccc1N1CCN(CCN(C(=O)c2ccc(I)cc2)c2ccccn2)CC1 | 0.08 h (inactive)
22 | O=C(Nc1cc(C(=O)Nc2ccc(S(=O)(=O)O)cc2S(=O)(=O)O)cc(C(=O)Nc2ccc(S(=O)(=O)O)cc2S(=O)(=O)O)c1)Nc1cc(C(=O)Nc2ccc(S(=O)(=O)O)cc2S(=O)(=O)O)cc(C(=O)Nc2ccc(S(=O)(=O)O)cc2S(=O)(=O)O)c1 | -0.05 h (inactive)
23 | COc1cc2c(cc1OC)[C@@H](c1ccccc1)CN(C)CC2 | 0 h (inactive)
24 | CCCCN1CCC(n2c(=O)[nH]c3ccccc32)CC1 | -0.16 h (inactive)

Row | SMILES | period change
25 | CC(C)[C@@H]1NC(=O)[C@H](CCCCN)NC(=O)[C@@H](Cc2c[nH]c3ccccc23)NC(=O)[C@H](Cc2ccc(O)cc2)NC(=O)[C@H](C)N(C)C(=O)[C@H](Cc2ccccc2)NC1=O | -0.2 h (inactive)
26 | N#C/C(=C\c1c[nH]c2ccccc12)C(=O)c1ccc(O)c(O)c1 | 0.275 h (inactive)
27 | CCCn1c(=O)c2[nH]c(-c3ccc(OCC(=O)NCCN)cc3)nc2n(CCC)c1=O | -0.09 h (inactive)
28 | CCCn1c(=O)c2[nH]c(-c3ccc(OCC(=O)Nc4ccc(C#N)cc4)cc3)nc2n(CCC)c1=O | 0.13 h (inactive)
29 | CC(C)CN(C)c1nc(N)c(C(=O)N=C(N)N)nc1Cl | 0 h (inactive)
30 | OC[C@H]1O[C@@H](n2cnc3c(NCCc4ccccc4)ncnc32)C(O)[C@H]1O (stereo not given in full) | 0.19 h (inactive)
31 | C[C@@H](NC(=O)/C(C#N)=C/c1ccc(O)c(O)c1)c1ccccc1 | 0.095 h (inactive)
32 | CCCCCCCCCCCCCCCCCCNC(=O)OCC(COP(=O)([O-])OCC[n+]1ccsc1)OC (stereo not given) | -0.05 h (inactive)
33 | O=C(O)/C=C/C(O)c1ccc(Cl)cc1 (stereo not given) | 0.15 h (inactive)
34 | NCCCCNS(=O)(=O)c1cccc2c(Cl)cccc12 | 0.09 h (inactive)
35 | NCCNC(=O)Cc1ccc(NC(=O)Cc2ccc(Nc3ncnc4c3ncn4[C@@H]3O[C@H](CO)[C@H](O)C3O)cc2)cc1 (stereo not given in full) | -0.095 h (inactive)
36 | Ic1ccc(N2CCN(Cc3c[nH]c4ncccc34)CC2)cc1 | 0.1 h (inactive)
37 | CN1CCc2cc(O)c(O)cc2C(c2ccccc2)C1 (stereo not given) | 0.07 h (inactive)
38 | COc1cc2nc(N3CCN(C(=O)OCc4ccccc4)C(C(=O)NC(C)(C)C)C3)nc(N)c2cc1OC (stereo not given) | 0.085 h (inactive)
39 | O=C(O)[C@@H]1C[C@@H](C(=O)O)N1 | -0.1 h (inactive)
40 | N[C@H](CCC(=O)NCS(=O)(=O)O)C(=O)O | 0.005 h (inactive)
